This passage reports Potency results from ChEMBL document CHEMBL1201862, “PubChem BioAssay data set” (2004).

SMILES strings stand for the structures. Several values for one entry are separate records, joined by “and”; a condition that tells them apart may be missing. Identical values can stand only once. Out of some 400,000 compounds screened, about 2,100 (0.53%) were called active. Another 14% or so got no clear call; they are omitted. How the calls were made is not given here. What follows is part of a selection rich in actives, with near analogues and random picks from the rest.

Chain of Ataxin-2 (Homo sapiens) (Q99700 whole entry): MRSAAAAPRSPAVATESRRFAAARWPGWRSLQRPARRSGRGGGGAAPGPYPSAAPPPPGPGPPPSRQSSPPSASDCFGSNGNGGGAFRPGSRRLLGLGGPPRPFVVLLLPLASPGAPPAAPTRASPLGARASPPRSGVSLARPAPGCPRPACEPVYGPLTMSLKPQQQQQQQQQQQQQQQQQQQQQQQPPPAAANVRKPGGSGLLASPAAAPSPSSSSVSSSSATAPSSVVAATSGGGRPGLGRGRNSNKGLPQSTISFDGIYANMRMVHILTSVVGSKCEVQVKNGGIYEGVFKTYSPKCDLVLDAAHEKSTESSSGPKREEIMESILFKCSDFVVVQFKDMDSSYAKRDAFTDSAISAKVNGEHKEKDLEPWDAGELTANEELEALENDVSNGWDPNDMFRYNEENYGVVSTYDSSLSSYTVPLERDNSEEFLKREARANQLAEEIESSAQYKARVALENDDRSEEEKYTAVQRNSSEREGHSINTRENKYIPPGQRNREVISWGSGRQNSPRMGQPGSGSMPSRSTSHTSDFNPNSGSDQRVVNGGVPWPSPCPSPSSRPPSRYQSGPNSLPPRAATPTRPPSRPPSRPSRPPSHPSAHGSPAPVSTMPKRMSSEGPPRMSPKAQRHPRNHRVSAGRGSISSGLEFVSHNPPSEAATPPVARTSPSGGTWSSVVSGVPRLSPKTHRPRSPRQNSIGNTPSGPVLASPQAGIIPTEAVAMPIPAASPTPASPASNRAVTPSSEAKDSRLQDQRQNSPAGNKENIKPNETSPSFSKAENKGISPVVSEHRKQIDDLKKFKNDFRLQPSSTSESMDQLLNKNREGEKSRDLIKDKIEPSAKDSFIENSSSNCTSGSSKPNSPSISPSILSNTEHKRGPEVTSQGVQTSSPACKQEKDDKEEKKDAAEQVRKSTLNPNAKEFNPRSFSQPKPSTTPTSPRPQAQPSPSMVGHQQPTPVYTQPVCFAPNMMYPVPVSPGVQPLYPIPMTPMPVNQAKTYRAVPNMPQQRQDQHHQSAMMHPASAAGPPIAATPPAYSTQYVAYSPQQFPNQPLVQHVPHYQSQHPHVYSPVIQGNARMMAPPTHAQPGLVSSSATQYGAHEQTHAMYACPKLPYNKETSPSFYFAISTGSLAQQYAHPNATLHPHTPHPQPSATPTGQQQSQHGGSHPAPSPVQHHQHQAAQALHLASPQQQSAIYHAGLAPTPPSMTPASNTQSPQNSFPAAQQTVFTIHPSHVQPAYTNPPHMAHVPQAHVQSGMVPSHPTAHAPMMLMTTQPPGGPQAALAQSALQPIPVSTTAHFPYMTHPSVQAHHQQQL

This test addresses Ataxin-2 (Homo sapiens) (UniProt Q99700). Kind of test: qHTS for Inhibitors of ATXN expression. The format is functional. For orientation: qHTS replaces the single test concentration by a dilution series.
For the molecule `Oc1c(Cl)cc(Cl)cc1/C=N/c1nc[nH]n1`, the Potency entry was “inactive”.

Regarding `O=C(Cc1ccccc1C(=O)O)Nc1cccc2ccccc12`, the Potency result was “inactive”.

`O=C(Cc1ccc(Cl)cc1)Nc1ccc(-c2nnc(-c3ccco3)o2)cc1`: the Potency is 39.8 µM (active).

With `COC/C=C/C1=CC2=CC(=O)C(C)(OC(=O)c3cnc4ccccc4n3)C(=O)C2=CN1Cc1ccccc1` (centres undefined), the Potency was 12.6 µM (active).

Regarding `CCc1nonc1NC(=O)COc1cc(C)c(Cl)c(C)c1`, the Potency result is “inactive”.

With `CC(=O)Oc1ccc2cc(-c3nc4ccccc4n3C)c(=O)oc2c1`, the Potency entry was “inactive”.

In the case of `O=C1CCCCC/C1=N/Nc1ccc(OCc2ccccc2)cc1`, the Potency result was “inactive”.

On to `COc1ccc(NC(=O)CON=CC(=O)Nc2ccc(C)cc2)c(OC)c1`, for which the Potency entry was “inactive”.

Regarding `COc1ccc(CNC(=O)CN2C(=O)NC(C)(c3ccc(C(C)(C)C)cc3)C2=O)cc1` (centres undefined), the Potency result was “inactive”.

As to `COc1ccc2oc(=O)c(C(=O)N3CCN(C(=O)c4ccco4)CC3)cc2c1`, the Potency entry was “inactive”.

Turning to `Cn1c2ccccc2c(=O)c2ccc(Cl)cc21`, the Potency entry is “inactive”.

Take `O=C1NC(=O)/C(=C\c2ccc(OCc3cccc([N+](=O)[O-])c3)cc2)N1`: the Potency result was “inactive”.

On to `C[N+]1(CN2C(=O)C3C4C=CC(C4)C3C2=O)CCCCC1` (centres undefined), for which the Potency result was “inactive”.

With `COc1ccc(COc2cc(-c3cccc(OC)c3)nc3ccc(N)cc23)cc1`, the Potency entry was “inactive”.

`Cc1nc2c(-c3ccc(Cl)cc3)cnn2c2c1CCC2`: the Potency entry is “inactive”.

For the molecule `COc1cc(/C=N/NC(=O)c2ccccn2)cc2c1OCO2`, the Potency entry was “inactive”.

On to `COc1ccc(-c2cc(C(=O)Nc3ccc(S(=O)(=O)Nc4onc(C)c4C)cc3)c3ccccc3n2)cc1`, for which the Potency entry is “inactive”.

On to `Cc1snc(SCC(=O)c2ccc(F)cc2)c1C#N`, for which the Potency result was “inactive”.

As to `COc1ccc2nc(N3CCCC(O)C3)c(C#N)cc2c1` (centres undefined), the Potency result was “inactive”.

Take `O=Cc1ccc(N2N=C(c3ccccc3)CC2c2ccccc2)cc1` (centres undefined): the Potency result was “inactive”.

As for `COc1ccc(CCNC(=O)CCCn2c(=O)c3ccccc3n(CC(=O)Nc3ccc(C)cc3Cl)c2=O)cc1OC`, the Potency is 20 µM (active).

Take `CC(=O)Nc1ccc(S(=O)(=O)Nc2cccc3cccnc23)cc1`: the Potency result was “inactive”.

On to `CCc1nc2ccccc2c(C(=O)OCC(=O)C(C)(C)C)c1C`, for which the Potency result was “inactive”.

In the case of `COc1ccc(NC(=O)CC2Sc3ncnn3C2=O)cc1` (centres undefined), the Potency is 39.8 µM (active).

For the molecule `CCCCCCCN(c1ccccc1)[C@@H]1C[C@H]2CCCC(=O)N3CC[C@@H](C1)[C@@H]23`, the Potency is 35.5 µM (active).

Take `CN1CCN(Cc2nc3ccccc3c(=O)n2Cc2nc(-c3ccc4ccccc4c3)cs2)CC1`: the Potency was 39.8 µM (active) and 25.1 µM (active).

In the case of `Cc1ccc(S(=O)(=O)N2CCCc3cc(NS(=O)(=O)c4ccc(F)cc4)ccc32)cc1`, the Potency is 39.8 µM (active).

`CC(C)(C)c1cc(NC(=O)COC(=O)c2ccccc2)n(-c2ccccc2)n1`: the Potency result is “inactive”.

Turning to `Cc1cc(C)c(C(=O)Nc2ccccc2)c(CC(C)(C)C(=O)O)c1`, the Potency result is “inactive”.

Regarding `Cc1ccc2nc(Cl)nc(-c3ccccc3)c2c1`, the Potency entry is “inactive”.

Turning to `COc1ccc(C(=O)/C(=C\c2ccco2)N2C=CC=CC2=C(C#N)C#N)cc1`, the Potency was 1.78 µM (active).

For `COc1ccccc1/C=C1\SC(=S)N(CCC(=O)NC2=NCCS2)C1=O`, the Potency entry is “inactive”.

Consider `CSc1ccc2c(c1)C(N1CCN(C)CC1)Cc1ccccc1S2` (centres undefined), for which the Potency is 22.4 µM (active) and 31.6 µM (active).

As for `Cc1ccc2nc3c(cc(C(=O)NCC4CCCO4)c(=N)n3C3CCCC3)c(=O)n2c1` (centres undefined), the Potency result is “inactive”.

With `CCCCCCCNC(=O)C1(CC2CC(c3cccc(Br)c3)=NO2)CCNCC1` (centres undefined), the Potency was 31.6 µM (active).

Regarding `CS(=O)(=O)Nc1nc2n(n1)C(c1ccccc1)C=C(c1ccc(Br)cc1)N2` (centres undefined), the Potency result is “inactive”.

On to `Cc1cc(SCC(=O)Nc2cccnc2Cl)nc2ccccc12`, for which the Potency entry is “inactive”.

In the case of `COc1cc2c(cc1OC)CN(Cc1cc(=O)oc3c(C)c(C)ccc13)CC2`, the Potency entry is “inactive”.

As for `NC(c1ccccc1)c1csc(Nc2ccc(C(F)(F)F)cn2)n1` (centres undefined), the Potency was 35.5 µM (active).

Take `CCC(=O)c1cc2c(C)cc(=O)oc2c(C)c1O`: the Potency entry was “inactive”.

Turning to `Cc1cc2c(C)cc(=O)oc2c2c1NCCC2`, the Potency result was “inactive”.

In the case of `CCOC(=O)[C@]12Cc3c(cc(OC)c(OC)c3OC)[C@H]1N(CCC(=O)OC)C(=O)c1cc(OC)ccc12`, the Potency is 22.4 µM (active).

Consider `CCOc1ccc(-c2csc(/C(C#N)=C\c3ccc(O)c([N+](=O)[O-])c3)n2)cc1`, for which the Potency is 8.91 µM (active).

Take `CCCn1c(CNC(=O)c2cccs2)nc2ccccc21`: the Potency result was “inactive”.

With `CC1(C)CC(NC(=O)c2sc3cc(Cl)ccc3c2Cl)CC(C)(C)N1`, the Potency entry is “inactive”.

In the case of `CC(C)c1ccc(NC2=NN=C(c3cccs3)CS2)cc1`, the Potency entry is “inactive”.

For the molecule `CCOC(=O)C(C)Sc1cnccn1` (centres undefined), the Potency result is “inactive”.

Turning to `O=c1c2ccccc2[nH]c2ccc(F)cc12`, the Potency entry was “inactive”.

For the molecule `c1ccc(CN2CCN(CCCNc3ccc4nnc(-c5ccccc5)n4n3)CC2)cc1`, the Potency was 22.4 µM (active).

`O=C(NCCc1csc(-c2cccnc2)n1)c1ccc(Br)o1`: the Potency entry is “inactive”.

Consider `CCOc1ccc(C2C=C(c3cccc(OC)c3)Nc3nnnn32)cc1` (centres undefined), for which the Potency entry is “inactive”.

As to `CC(CCc1ccccc1)NCC(O)c1cccc([N+](=O)[O-])c1` (centres undefined), the Potency entry is “inactive”.

For `CCn1cc(C(=O)OCC(=O)Nc2ccc(C)c(Cl)c2)c(=O)c2ccc(C)nc21`, the Potency result was “inactive”.

Regarding `COC(=O)c1cc(=O)n(CCc2ccccc2F)/c(=N/c2ccc(F)c(Cl)c2)s1`, the Potency was 33.6 µM (active).

As to `Cc1ccc(NC(=O)Cn2ncc(Cl)c(Cl)c2=O)cc1S(=O)(=O)N1CCCCC1`, the Potency was 31.6 µM (active).

For `CCCCNc1ccc2c3c(cccc13)C(=O)N(CCCC)C2=O`, the Potency result is “inactive”.

Consider `C/C(CCCO)=N/Nc1ccc([N+](=O)[O-])cc1[N+](=O)[O-]`, for which the Potency result is “inactive”.

As to `O=C1OCCN1C(=O)[C@H]1[C@H](c2ccccc2)C(c2ccccc2)=NN1c1ccc(Br)cc1`, the Potency result was “inactive”.

Regarding `CC(=O)N(CC(=O)Nc1nn(-c2ccccc2)nc1C(N)=O)Cc1ccccc1`, the Potency was 39.8 µM (active).

As to `O=C1[C@@H](c2ccccc2)[C@@H](c2ccccc2)N1c1cccnc1`, the Potency was 25.1 µM (active).

For the molecule `Cc1ccc(NC(=O)/C(C#N)=C/c2cn(CC(=O)NCc3ccco3)c3ccccc23)cc1C`, the Potency entry is “inactive”.

Consider `CC(C)OC(=O)CSc1nnc(COc2ccc([N+](=O)[O-])cc2)n1C`, for which the Potency entry is “inactive”.

With `CCOC(=O)C1=NN(C(=O)c2ccccc2)C(O)(c2ccc(C)cc2)C1` (centres undefined), the Potency entry is “inactive”.

For the molecule `COc1ccc(NC(=O)Cn2c(SCc3cc(C)ccc3C)nc3ccncc32)c(OC)c1OC`, the Potency was 39.8 µM (active).

Consider `CC(=O)Nc1cc(-c2ccc(N3CCN(C)CC3)cc2)cn2c(-c3ccc(F)c(Cl)c3)cnc12`, for which the Potency was 35.5 µM (active).

As for `COc1ccccc1Cc1c(-c2ccc(OC)c(OC)c2)nc2ccc(Cl)cn12`, the Potency is 39.8 µM (active).

Regarding `Cc1cccc(-c2ccc3[nH]c4c(c3c2)CCN2C[C@@H]([C@H](C)O)[C@@H](N(C)C(=O)Nc3ccc(F)cc3)C[C@@H]42)c1`, the Potency was 25.1 µM (active).

In the case of `Cc1cccn2c(=O)c3cc(C(=O)NC(C)C)c(=N)n(Cc4ccncc4)c3nc12`, the Potency result is “inactive”.

Consider `COc1ccc(NS(=O)(=O)c2cc3c(cc2C)N(C)CCO3)c(OC)c1`, for which the Potency entry was “inactive”.

As for `CCCCC[C@H]1CN(C2CCCCC2)C(=O)[C@@H]1CC(=O)NCc1ccccc1`, the Potency was 39.8 µM (active).

As for `CC(=O)c1cccc(NC(=O)C(C)OC(=O)c2cccc(S(=O)(=O)N3CCN(C)CC3)c2)c1` (centres undefined), the Potency entry was “inactive”.

Turning to `Cc1ccc(C)c(OC(C)C(=O)Nc2ccc(S(=O)(=O)Nc3nccs3)cc2)c1` (centres undefined), the Potency result is “inactive”.

As to `CN(C)S(=O)(=O)c1ccc(SCC(=O)Nc2cccc(S(=O)(=O)N3CCCC3)c2)nc1`, the Potency entry was “inactive”.

As to `N#Cc1c(NC(=O)/C=C/C(=O)O)sc2c1CCN(Cc1ccccc1)C2`, the Potency result is “inactive”.

In the case of `COc1ccc(-c2cc(C(=O)NC3=NCCS3)c3ccccc3n2)cc1OC`, the Potency entry is “inactive”.

Regarding `COc1ccc(-c2cc(C(F)(F)F)n3ncc(C(=O)NCC4CCCO4)c3n2)cc1` (centres undefined), the Potency entry is “inactive”.

As for `CC1CCN(S(=O)(=O)c2ccc3nc(Nc4cccc(F)c4)ccc3c2)CC1`, the Potency was 35.5 µM (active).

For `CC(=O)/N=c1\c(C#N)cc2c(=O)n3ccccc3nc2n1CCCOC(C)C`, the Potency entry is “inactive”.

On to `CC(C)CC(=O)/C=C/n1c(=S)oc2ccccc21`, for which the Potency is 31.6 µM (active).

Turning to `c1cc2c3c(cccc3c1)C(N1CCOCC1)=N2`, the Potency result is “inactive”.

As to `N=c1oc2ccccc2cc1-c1nc(-c2ccccc2)cs1`, the Potency result is “inactive”.

Consider `COc1ccc(Cl)cc1N(CC(=O)N(C)C)S(=O)(=O)c1ccc(C)c([N+](=O)[O-])c1`, for which the Potency result was “inactive”.

In the case of `CC(/C=C(\O)c1ccc(Br)cc1)=N/NC(=O)c1ccccc1`, the Potency result is “inactive”.

With `Cc1cc2nc3c(O)nc(S)nc3nc2cc1NC(=O)C(F)(F)F`, the Potency entry was “inactive”.

For `CCC(=O)N(CC)C1=C(O)C(=O)c2ccccc2C1=O`, the Potency result is “inactive”.

For the molecule `Cn1c2nc(=O)n(-c3ccccc3)c(=O)c-2nc2c1CCCC2`, the Potency entry was “inactive”.

As to `CNc1nc(-c2cccs2)cc(C(F)(F)F)c1C#N`, the Potency entry was “inactive”.

Turning to `C/C(=C\c1ccccc1)C(=O)c1c(C)cc(C)nc1O`, the Potency entry was “inactive”.

As for `Cc1ccc(-c2nnn(CC(=O)N(c3cccc(F)c3)C(C(=O)NC(C)(C)C)c3ccco3)n2)o1` (centres undefined), the Potency entry was “inactive”.

As for `COC(=O)c1nc2n(n1)C(c1cc(OC)ccc1OC)C=C(c1ccc(Br)cc1)N2` (centres undefined), the Potency entry is “inactive”.

As for `COC(=O)C1=CN(C2CC2)C=C(C(=O)OC)C1c1ccc(C(=O)OC)cc1`, the Potency result was “inactive”.

On to `COc1cc(N2C(=O)C=CC2=O)ccc1N1C(=O)C=CC1=O`, for which the Potency was 15 µM (active).

As to `C=CCn1c(SCC(=O)c2[nH]c(C)c(C(=O)OCC)c2C)nc2scc(-c3ccc(OC)c(OC)c3)c2c1=O`, the Potency is 20 µM (active).

Turning to `CN(Cc1ccc(Cl)s1)C(=O)CCl`, the Potency is 23.8 µM (active).

`COC(=O)c1cc(-c2cc(OC)ccc2OC)nc2c1c(=O)n(C)c(=O)n2Cc1ccccc1`: the Potency result is “inactive”.

As to `COc1ccc(N2CCN(CC(=O)NC(=O)NC(C)(C)C)CC2)cc1`, the Potency result was “inactive”.

`O=C(CN1CCCC1)Nc1ccc(Br)cc1`: the Potency entry is “inactive”.

For the molecule `Cc1c(NS(=O)(=O)c2ccc(NCCN3CCOCC3)c([N+](=O)[O-])c2)c(=O)n(-c2ccccc2)n1C`, the Potency entry is “inactive”.

As for `CC(=O)c1sc(Nc2nc3cc4c(cc3s2)OCO4)nc1C`, the Potency entry was “inactive”.

In the case of `O=C1c2ccccc2-c2onc3ccc(Oc4ccccc4)c1c23`, the Potency was 20 µM (active).

Take `CN1CCN(c2nc(-c3ccc(Cl)cc3)nc3ccccc23)CC1`: the Potency entry was “inactive”.

Turning to `OC(COC(c1ccc(Cl)cc1)c1ccc(Cl)cc1)CN1CCc2ccccc2C1` (centres undefined), the Potency is 25.1 µM (active).

Consider `CCOc1ccc(-c2c(=O)n(OCc3nc4ccccc4[nH]3)c3ccccc3[n+]2[O-])cc1`, for which the Potency result is “inactive”.

Take `CCOC(=O)Cn1nc(C)c(NC(=O)COc2ccc([N+](=O)[O-])c(C)c2)c1C`: the Potency result was “inactive”.
